The record followed here is PubChem BioAssay (EPA / NIEHS).

Each structure is given as a SMILES string. Results filed as inconclusive are left out. The source made the active and inactive calls. How the source made its calls, unless noted: active means hit-call score of the fitted dose curve at least 0.9, where 1 is the maximum; inactive means score below 0.9.

The nature of assay [1]: CCTE_Harrill_HTTr_Viability_MCF7: CCTE's 6-hour Cell Viability Assessment for the High-Throughput Transcriptomics (HTTr) Platform, in MCF-7 cells cultured in DMEM + 10% fetal bovine serum, Harrill Lab (AID 2284010). Put shortly: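 Eight-point concentration series, six-hour exposure. Propidium iodide exclusion imaged to assess membrane integrity as a cytotoxicity readout; bidirectional fitting was done with DMSO as negative control and activity baseline.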

Assay [2] in a line: CCTE_Harrill_HTTr_Apoptosis_MCF7: CCTE's 6-hour Apoptosis Assessment for the High-Throughput Transcriptomics (HTTr) Platform, in MCF-7 cells cultured in DMEM + 10% fetal bovine serum, Harrill Lab (AID 2284011). A digest of the protocol: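 MCF-7 cells in DMEM + 10% FBS exposed 6 h to chemicals over an eight-point dilution series. Caspase-3/7 activation imaged by high-content CellEvent Green staining; fitted bidirectionally versus DMSO.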

A short description of assay [3]: CCTE_Harrill_HTTr_CellCount_MCF7: CCTE's Cell Proliferation Assessment for the High-Throughput Transcriptomics (HTTr) Platform, Harrill Lab (AID 2284012; active means hit-call score of the fitted dose curve at least 0.9, where 1 is the maximum;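 further: intended direction is loss of nuclei count meaning fewer cells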). Put shortly: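 For this full-screen endpoint, MCF-7 cultures received eight compound dilutions for six hours. Well nuclei counts from Hoechst imaging were analyzed relative to DMSO.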

For the molecule `BrCCBr`, the outcome in assay [1] and in assay [2] was inactive.

Turning to `Oc1ccc(-c2ccccc2)cc1`, the outcome in assay [1], in assay [2] and in assay [3] was inactive.

As for `COP(=S)(OC)Oc1cc(Cl)c(Br)cc1Cl`, the result in assay [1] and in assay [2] was inactive.

Turning to `C1CCC(NC2CCCCC2)CC1`, the outcome in assay [1] and in assay [2] was inactive.

On to `O=CC=O`, for which the outcome in assay [1], in assay [2] and in assay [3] was inactive.

`Fc1ccc(C2(Cn3cncn3)OC2c2ccccc2Cl)cc1` (stereo not drawn): the outcome in assay [1] and in assay [2] was inactive.

For the molecule `CC12CC1(C)C(=O)N(c1cc(Cl)cc(Cl)c1)C2=O` (stereo not drawn), the result in assay [1], in assay [2] and in assay [3] was inactive.

Take `O=c1[nH]c(=O)[nH]c(=O)[nH]1`: the result in assay [1], in assay [2] and in assay [3] was inactive.

Consider `Cn1sc(Cl)cc1=O`, for which the outcome in assay [1] and in assay [2] was inactive.

`CC(C)OC(=O)Nc1ccccc1`: the outcome in assay [1], in assay [2] and in assay [3] was inactive.

As for `COP(=S)(OC)Oc1ccc(Sc2ccc(OP(=S)(OC)OC)cc2)cc1`, the result in assay [1] and in assay [2] was inactive.

Turning to `CCOP(=S)(OCC)Oc1ccc(S(C)=O)cc1` (stereo not drawn), the result in assay [1], in assay [2] and in assay [3] was inactive.

On to `Cc1ccccc1N`, for which the outcome in assay [1] and in assay [2] was inactive.

`Clc1ccc(COC(Cn2ccnc2)c2ccc(Cl)cc2Cl)cc1` (stereo not drawn): the result in assay [1], in assay [2] and in assay [3] was inactive.

In the case of `CN(C)N=O`, the outcome in assay [1], in assay [2] and in assay [3] was inactive.

Take `CC(C)CCCCCCOC(=O)c1ccccc1C(=O)OCCCCCCC(C)C`: the result in assay [1], in assay [2] and in assay [3] was inactive.

Turning to `ClCCBr`, the outcome in assay [1] and in assay [2] was inactive.

For the molecule `Cl/C=C/Cl`, the outcome in assay [1] and in assay [2] was inactive.

Consider `Cc1ccc2ccccc2c1C`, for which the outcome in assay [1] and in assay [2] was inactive.

On to `CCCCOCCOC(C)=O`, for which the outcome in assay [1], in assay [2] and in assay [3] was inactive.

Regarding `COc1ccccc1OC`, the result in assay [1] and in assay [2] was inactive.

`CNC(=O)O/N=C/C(C)(C)S(C)=O` (stereo not drawn): the result in assay [1] and in assay [2] was inactive.

For the molecule `CCCCCCCCCl`, the result in assay [1], in assay [2] and in assay [3] was inactive.

Consider `O=Cc1cccc(Oc2ccccc2)c1`, for which the result in assay [1] and in assay [2] was inactive.

In the case of `CC(C)(c1ccc(OCC2CO2)cc1)c1ccc(OCC2CO2)cc1` (stereo not drawn), the outcome in assay [1] and in assay [2] was inactive.

Consider `NC(=O)CF`, for which the outcome in assay [1] and in assay [3] was inactive.

With `O=C(Cc1ccccc1)c1ccccc1`, the outcome in assay [1] and in assay [3] was inactive.

With `P.[In]`, the result in assay [1], in assay [2] and in assay [3] was inactive.

Regarding `C[C@@H]1C[C@@H]([C@H](O)CC2CC(=O)NC(=O)C2)C(=O)[C@@H](C)C1`, the outcome in assay [1], in assay [2] and in assay [3] was inactive.

`COP(=O)(OC)OC`: the result in assay [1] and in assay [3] was inactive.

For `O=C(O)C(F)(F)C(F)(F)C(F)(F)C(F)(F)C(F)(F)C(F)(F)F`, the result in assay [1] and in assay [3] was inactive.

As for `Cc1ccc(N)cc1Cl`, the result in assay [1] and in assay [3] was inactive.

For `Oc1cccc2cccnc12`, the outcome in assay [1], in assay [2] and in assay [3] was inactive.

Take `CCCCCCCCC(=O)NCc1ccc(O)c(OC)c1`: the outcome in assay [1] and in assay [3] was inactive.

On to `CC(C)C1CCC(Cc2ccc(Cl)cc2)C1(O)Cn1cncn1` (stereo not drawn), for which the result in assay [1] and in assay [3] was inactive.

Take `ClC1=C(Cl)[C@]2(Cl)[C@H]3[C@H]([C@H]4C=C[C@H]3C4)[C@@]1(Cl)C2(Cl)Cl`: the outcome in assay [1], in assay [2] and in assay [3] was inactive.

On to `C[C@@H](Oc1ccc(Cl)cc1Cl)C(=O)O`, for which the outcome in assay [1] and in assay [3] was inactive.

Turning to `C=CC#N`, the outcome in assay [1] and in assay [3] was inactive.

With `ClC(Cl)=C(Cl)C(Cl)=C(Cl)Cl`, the outcome in assay [1], in assay [2] and in assay [3] was inactive.

In the case of `Cc1ccccc1C(=O)Nc1cccc(OC(C)C)c1`, the result in assay [1] and in assay [3] was inactive.

As for `Oc1c(I)cc(I)cc1I`, the result in assay [1], in assay [2] and in assay [3] was inactive.

With `COc1ccc(C=O)cc1`, the outcome in assay [1] and in assay [3] was inactive.

Consider `CCOC(=O)Nc1cccc(OC(=O)Nc2ccccc2)c1`, for which the outcome in assay [1], in assay [2] and in assay [3] was inactive.

In the case of `CC1(C)Cc2cccc(O)c2O1`, the result in assay [1] and in assay [3] was inactive.

In the case of `COc1ccc(C(O)(c2cncnc2)C2CC2)cc1` (stereo not drawn), the outcome in assay [1], in assay [2] and in assay [3] was inactive.

As to `CCC[CH2][Sn]([CH2]CCC)([CH2]CCC)[O]C(=O)c1ccccc1`, the AC50 in assay [1] was 15.6 µM (active); in assay [3] it was 17.9 µM (active).

Take `CC(Br)C(=O)O` (stereo not drawn): the result in assay [1] and in assay [3] was inactive.

With `COc1ccc(C=O)cc1OC`, the outcome in assay [1], in assay [2] and in assay [3] was inactive.

Consider `Nc1ccc(N=Nc2ccc(-c3ccc(N=Nc4c(S(=O)(=O)O)cc5cc(S(=O)(=O)O)c(N=Nc6ccccc6)c(O)c5c4N)cc3)cc2)c(N)c1`, for which the outcome in assay [1] and in assay [3] was inactive.

In the case of `CC1CCCCC1NC(=O)Nc1ccccc1` (stereo not drawn), the outcome in assay [1], in assay [2] and in assay [3] was inactive.

As for `N#CCCO`, the result in assay [1] and in assay [3] was inactive.

With `O=S(=O)(c1ccc(Cl)cc1)c1ccc(Cl)cc1`, the result in assay [1] and in assay [3] was inactive.

Turning to `Nc1ccc(-c2ccc(N)c(Cl)c2)cc1Cl`, the outcome in assay [1] and in assay [3] was inactive.

With `CC(C)c1cccc(C(C)C)c1O`, the result in assay [1] and in assay [3] was inactive.

Consider `C[C@H]1CCCC(=O)CCC/C=C/c2cc(O)cc(O)c2C(=O)O1`, for which the result in assay [1], in assay [2] and in assay [3] was inactive.

Take `C[C@H]1O[C@@H](O[C@H]2[C@@H](O)C[C@H](O[C@H]3[C@@H](O)C[C@H](O[C@H]4CC[C@@]5(C)[C@H](CC[C@@H]6[C@@H]5CC[C@]5(C)[C@@H](C7=CC(=O)OC7)CC[C@]65O)C4)O[C@@H]3C)O[C@@H]2C)C[C@H](O)[C@@H]1O`: the outcome in assay [1] and in assay [3] was inactive.

In the case of `COc1cc2c(cc1OC)[C@@]13CCN4CC5=CCO[C@H]6CC(=O)N2[C@H]1[C@H]6[C@H]5C[C@H]43`, the outcome in assay [1] and in assay [3] was inactive.

For `COP(=S)(OC)Oc1cc(Cl)c(Cl)cc1Cl`, the result in assay [1], in assay [2] and in assay [3] was inactive.

Regarding `CC1(C)CCC(Cc2ccc(Cl)cc2)C1(O)Cn1cncn1` (stereo not drawn), the outcome in assay [1] and in assay [3] was inactive.

In the case of `Nc1cccc2ccccc12`, in assay [1], the AC50 was 37.4 µM (active). For the same molecule, the outcome in assay [3] was inactive.
